# An excerpt weighted towards active compounds, which were near 1.5% of everything screened.
# TLR9-MyD88 block: TLR9-MyD88 interaction inhibition | 340,000 tested, 0.21% active | CHO BLA complementation TLR9-MyD88, CCF4 FRET ratio | inhibition, % at 4.98 µM | Q9NR96+Q99836;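 active = inhibition above the mean over all tested compounds plus 3 SD, cut at about 21% in these data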;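 also: 0% = DMSO only wells and 100% = clavulanate BLA inhibitor control wells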
# Myeloid diff 2: compounds promoting myeloid differentiation; AID 624256; ER-HoxA9 myeloid progenitors, lysozyme-GFP differentiation, flow cytometry; calls only at 10 µM; 360,000 tested, 1% active;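 active = normalized GFP-positive differentiation at or above the plate's own cutoff, the solvent-only control mean plus 3 SD; inconclusive = no clear call, values can overlap the other calls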;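 also: cells exposed to compound for four days before flow analysis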
# TLR4-MyD88 BLA: blocks binding of human TLR4 to MyD88 | O00206+Q99836 | HeLa CL3-4 TLR4/MyD88 BLA complementation, FRET ratio | inhibition, % at 8.4 µM | 200,000 tested, 0.18% active | AID 861; in the data active = inhibition above about 25%;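 also: 0% = vehicle and 100% = reference inhibitor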
# Target sequence (O00206 whole entry, looked up): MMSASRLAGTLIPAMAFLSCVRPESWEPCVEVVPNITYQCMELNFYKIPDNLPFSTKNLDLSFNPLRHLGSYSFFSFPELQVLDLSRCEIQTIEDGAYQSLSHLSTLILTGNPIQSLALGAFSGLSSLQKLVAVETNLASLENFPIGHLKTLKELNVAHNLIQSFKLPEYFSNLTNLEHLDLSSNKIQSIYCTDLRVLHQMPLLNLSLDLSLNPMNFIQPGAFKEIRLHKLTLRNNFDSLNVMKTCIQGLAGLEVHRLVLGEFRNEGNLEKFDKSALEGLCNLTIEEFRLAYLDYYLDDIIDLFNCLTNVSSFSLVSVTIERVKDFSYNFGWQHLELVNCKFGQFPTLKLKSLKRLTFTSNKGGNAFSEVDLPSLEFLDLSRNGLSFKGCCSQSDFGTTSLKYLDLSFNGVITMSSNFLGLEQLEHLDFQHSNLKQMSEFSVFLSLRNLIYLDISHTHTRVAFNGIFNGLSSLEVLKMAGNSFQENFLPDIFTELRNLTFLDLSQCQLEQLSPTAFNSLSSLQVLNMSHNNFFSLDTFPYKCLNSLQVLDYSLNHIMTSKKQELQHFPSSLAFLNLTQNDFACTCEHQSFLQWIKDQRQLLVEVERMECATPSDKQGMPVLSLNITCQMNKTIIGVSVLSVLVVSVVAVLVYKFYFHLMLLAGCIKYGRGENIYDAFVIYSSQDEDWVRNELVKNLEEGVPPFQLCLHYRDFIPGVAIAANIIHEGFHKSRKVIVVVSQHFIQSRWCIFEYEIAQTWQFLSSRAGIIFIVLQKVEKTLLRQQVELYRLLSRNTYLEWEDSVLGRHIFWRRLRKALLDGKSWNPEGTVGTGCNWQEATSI
# Target sequence (Q99836 whole entry, looked up): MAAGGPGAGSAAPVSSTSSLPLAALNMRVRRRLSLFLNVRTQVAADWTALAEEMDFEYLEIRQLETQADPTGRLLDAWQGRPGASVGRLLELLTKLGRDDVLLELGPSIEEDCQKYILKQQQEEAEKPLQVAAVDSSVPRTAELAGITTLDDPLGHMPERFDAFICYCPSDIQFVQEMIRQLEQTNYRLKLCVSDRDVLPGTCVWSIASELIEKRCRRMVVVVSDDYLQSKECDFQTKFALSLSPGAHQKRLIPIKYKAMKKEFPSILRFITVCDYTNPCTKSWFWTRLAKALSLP
# NOD2 RIPK2 PPI: NOD2-RIPK2 protein interaction inhibition; inhibition, % at 4.98 µM; AID 624267; 360,000 tested, 0.38% active; CHO BLA complementation NOD2-RIPK2, CCF4 ratio; O43353; in the data active = inhibition above about 21%;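 also: 0% = vehicle only and 100% = reference blocker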
# TLR9-MyD88 conf: confirmation of human TLR9-MyD88 binding inhibitors. 680 tested, 51% active. CHO TLR9/MyD88 BLA complementation, CCF4 FRET ratio. shares compounds with TLR9-MyD88 block. inhibition, % at 4.98 µM. AID 540250;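 active = mean inhibition across three repeats above about 21% taken from the earlier screen, limit read from the data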;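 also: blue over green emission ratio reports constitutive TLR9 MyD88 association via BLA complementation; 0% = DMSO vehicle wells and 100% = clavulanate BLA inhibitor wells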
# BLA counter-1: non-selective beta-lactamase inhibitors in TLR9-MyD88 counter-screen; shares compounds with TLR9-MyD88 block; CHO-BLA cells, CCF4 FRET ratio, BLA reporter; inhibition, % at 4.98 µM; 680 tested, 7% active;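 active = mean inhibition above a 50% cutoff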;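 also: counterscreen of TLR9-MyD88 hits on CMV-driven BLA in CHO-K1 cells; 0% = DMSO alone and 100% = clavulanate blocking BLA; higher means less blue over green ratio so more BLA blockade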
# TLR9 CHO cytotox: counter-screen for TLR9-MyD88 inhibitors: cytotoxicity in CHO cells; inhibition, % at 4.98 µM; luminescence; 680 tested, 39% active; shares compounds with TLR9-MyD88 block; AID 588336; in the data active = inhibition above about 11%
# Myeloid diff CP1: myeloid differentiation induction; shares compounds with Myeloid diff 2; ER-HoxA9 myeloid progenitors, GFP/Mac1 double-positive flow; calls only; 2,300 tested, 2% active; AID 651706;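 active = share of green or green-and-red cells above 9 and 9% in run 1 or 4 and 3% in run 2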
# GFP autofluor: compound fluorescence in myeloid differentiation counter-screen; shares compounds with Myeloid diff 2; ER-HoxA9 myeloid progenitors, no estrogen, GFP autofluorescence flow cytometry; vehicle wells 0%, positive control 100%; fluorescence response, % (test concentration not listed); 2,300 tested, 7.4% active; AID 651707;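 active = over 5% cells positive for green fluorescent reporter, or over 2% positive for both it and APC stain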;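 also: range taken on the double positive population between DMSO and positive control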
# NOD2 RIPK2 conf: confirmation of human NOD2-RIPK2 interaction inhibitors | CHO cells, NOD2-RIPK2 BLA complementation, CCF4 FRET | inhibition, % at 4.98 µM | 1,200 tested, 70% active | shares compounds with NOD2 RIPK2 PPI;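 active = mean inhibition across replicates above a set limit taken from the earlier primary screen, cut at about 21% in these data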;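 also: 0% = DMSO-only wells and the high end = clavulanate BLA-blocked wells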
# BLA counter-2: counter-screen for NOD2-RIPK2 interaction inhibitors: BLA reporter | shares compounds with NOD2 RIPK2 PPI | 1,200 tested, 57% active | inhibition, % at 4.98 µM | AID 624371 | CHO BLA reporter, CCF4 FRET ratio, counterscreen;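 active = mean inhibition above the low-control mean inhibition plus three low-control SD, cut at about 11% in these data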;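 also: 0% = DMSO only wells and 100% = clavulanate high control wells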
# Active calls of the source: *; i = inactive; ? = inconclusive; · = not tested or not shown; + = active, no number.
SMILES,TLR9-MyD88 block,Myeloid diff 2,TLR4-MyD88 BLA,NOD2 RIPK2 PPI,TLR9-MyD88 conf,BLA counter-1,TLR9 CHO cytotox,NOD2 RIPK2 conf,BLA counter-2,others
COc1ccc(CC2=CC(=O)c3ccccc3C2=O)cc1,24*,?,·,63*,8,-8,84*,48*,-9,
CCOC(=O)c1c(-c2ccc(OC)cc2)csc1NC(=O)COc1ccc2c(C)cc(=O)oc2c1,6,i,-3,-5,·,·,·,·,·,
OCCCNc1ncnc2c1ncn2[C@H]1CN(Cc2ccc(Cl)cc2)C[C@@H](CO)O1,·,i,·,12,·,·,·,·,·,
COc1ccc2oc(=O)c(-c3csc(Nc4cccc(O)c4)n3)cc2c1,36*,i,15,31*,19,18,-3,28*,47*,
COc1ccc(CN2CCC(CNC(=O)NC3CCCCC3)CC2)cc1,22*,i,6,2,-1,2,0,·,·,
C=C1CC(COc2ccc3c(C)c(Cl)c(=O)oc3c2)(c2ccccc2)OC1=O (stereo not given),24*,·,·,60*,23*,8,98*,74*,28*,
O=C(CN1C(=O)/C(=C/c2ccccc2)SC1=S)NC1CCS(=O)(=O)C1 (stereo not given),21*,i,·,-18,3,2,2,·,·,
CC1=Nc2ccccc2/C1=C/c1nc(-c2ccc(C)s2)oc1O,17,i,-6,-2,·,·,·,·,·,
CC(C)(C)n1nnnc1CN1CCN2CCCC2C1 (stereo not given),-3,i,7,-5,·,·,·,·,·,
CCOC(=O)COc1ccc(/C=C/[N+](=O)[O-])c(OCC(=O)OCC)c1,22*,?,11,1,13,-2,28*,·,·,
Fc1ccc(Br)cc1C1C=C(c2ccc(Br)cc2)Nc2ncnn21 (stereo not given),21*,i,1,43*,7,10,3,1,2,
O=C(c1ccc2c(=O)n3c(nc2c1)CCCCC3)N1CCN(c2ccc(Cl)cc2)CC1,0,i,·,5,·,·,·,·,·,Myeloid diff CP1=i;GFP autofluor=0
CN(c1ccccc1)c1ccc(/C=C/[N+](=O)[O-])cc1,26*,?,10,75*,28*,11,81*,89*,29*,
Cc1c(Cl)c(=O)n2c(=O)c(Cl)c(C)n12,26*,i,9,24*,12,14,1,37*,40*,
COc1ccc(C)c(-n2c(=O)n(Cc3ccccc3)c(=O)c3[nH]cnc32)c1,·,i,·,-2,·,·,·,·,·,
CCOC(=O)c1cnn(-c2cc(C)c3ccccc3n2)c1N,-10,+,1,-9,·,·,·,·,·,Myeloid diff CP1=i;GFP autofluor=1
O=C(NCc1cccc(Cl)c1)C1Cc2c(-c3ccccc3)ccnc2O1 (stereo not given),·,i,·,1,·,·,·,·,·,
O=S1(=O)CC(N2CCN(CCO)CC2)CN1Cc1ccccc1 (stereo not given),·,i,·,-7,·,·,·,·,·,
COc1ccc(NC(=O)c2csc(Cc3ccc(Cl)cc3)n2)cc1,7,i,-11,-2,·,·,·,·,·,
COc1cccc(-c2ccc(NC(=O)C3CCCN(Cc4cccc(C)n4)C3)cc2)c1 (stereo not given),-3,i,·,0,·,·,·,·,·,Myeloid diff CP1=i;GFP autofluor=0
CC[C@@]1(O)C(=O)OCc2c1cc1n(c2=O)Cc2cc3c(CN(C)C)c(O)ccc3nc2-1,54*,?,·,72*,49*,52*,60*,81*,78*,
COC(=O)C[C@@H]1CC[C@H](NC(=O)Nc2ccc(F)cc2)[C@@H](CO)O1,·,i,·,-4,·,·,·,·,·,
C#CC[N+](CC)(CC)CC#Cc1ccccc1,·,+,·,-3,·,·,·,·,·,Myeloid diff CP1=+;GFP autofluor=4
CCCNC(=O)c1ccc(N2CCC3(CC2)CC(c2ccccc2)=NO3)c(NC(=O)c2ccc(Br)cc2)c1,2,i,·,-2,·,·,·,·,·,
Nc1cccc2c1C(=O)N(C(=O)c1cccc(S(=O)(=O)N3CCCCCC3)c1)C2=O,25*,i,16,28*,16,14,4,33*,38*,
SMILES,TLR9-MyD88 block,Myeloid diff 2,TLR4-MyD88 BLA,NOD2 RIPK2 PPI,TLR9-MyD88 conf,BLA counter-1,TLR9 CHO cytotox,NOD2 RIPK2 conf,BLA counter-2,others
O=C(c1cccs1)N1C[C@@H](O)[C@H](n2cc(-c3ccc(F)cc3)nn2)C[C@@H]1c1ccccc1,-3,i,·,3,·,·,·,·,·,
O=C(Nc1ccc2c(c1)OCCO2)c1[nH]c(C(F)(F)F)nc1-c1ccccc1,·,i,·,9,·,·,·,·,·,
CCOC(=O)C1=CCC(c2cc3ccccc3[nH]2)NC1 (stereo not given),·,i,·,-7,·,·,·,·,·,
C[C@@H]1CN([C@H](C)CO)C(=O)c2cc(C#CC3CCCCC3)cnc2O[C@H]1CN(C)Cc1cccnc1,1,i,·,2,·,·,·,·,·,Myeloid diff CP1=i;GFP autofluor=0
COc1ccccc1N1C(=O)C2C(C(=O)c3ccccc3)=NN(c3ccccc3)C2C1=O (stereo not given),47*,i,·,52*,26*,25,2,59*,64*,
Cc1ccccc1CN1CCN(C(C)C(=O)NNC(=O)c2ccc(F)cc2)CC1 (stereo not given),6,i,·,5,·,·,·,·,·,
Cc1ccccc1-n1c(C)cc(/C=N/Nc2ccc([N+](=O)[O-])cn2)c1C,37*,i,24,28*,21*,25,10*,38*,40*,
O=C(Nc1ccc(F)cc1)C(c1ccnc2ccccc12)N1CCN(CC(=O)N2CCCC2)CC1 (stereo not given),·,i,·,-23,·,·,·,·,·,
O=C(NC1CCCCC1)C(c1ccco1)N(CCc1ccccc1)C(=O)C(F)(F)F (stereo not given),-20,i,20,6,·,·,·,·,·,Myeloid diff CP1=i;GFP autofluor=0
N#Cc1ccc(-c2cccnc2)nc1SCC(=O)Nc1sc2c(c1C#N)CCC2,-2,i,3,-3,·,·,·,·,·,
O=C1/C(=C/c2cccc(F)c2)Oc2cc(O)ccc21,25*,i,·,32*,10,15,2,44*,42*,
COc1ccc(Cc2c(-c3ccccc3)nc3c4ccccc4ccn23)c(C)c1,·,i,·,4,·,·,·,·,·,
CC(=O)c1ccc(Oc2ccc(C(C)=O)cc2)cc1,2,i,12,2,·,·,·,·,·,

# Screening data deposited in PubChem BioAssay by several laboratories.
